Laboratory results reported in PubChem BioAssay (NCATS).
Where “and” joins values, the source holds several entries; their conditions need not be identical. Equal entries are not always repeated. Results filed as inconclusive are left out. Calls of active or inactive are those of the source. Unless noted, calls come from the whole dose curve; as a rule, active = well fitted curve in the direction sought with a large enough effect; inconclusive = small, poorly fitted or top-dose-only effect, or another doubt; inactive = no such curve, though single readings can be large; an effect the other way counts as inactive or inconclusive.

What was measured:
[1] = Cell Viability - BJ (AID 421; calls by dose curve;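 note: potency is the fitted concentration of half-maximal effect; cells exposed to compound for 40 hours at 37 °C before readout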); conditions: BJ fibroblast viability, qHTS
Procedure, shortened: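 Normal human BJ foreskin fibroblasts, 1500/well in complete medium, treated 40 hr at 37 °C. Cellular ATP by CellTiter-Glo luminescence; normalized to DMSO and 100 uM tamoxifen, AC50 from Hill fit.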

[2] = Cell Viability - Jurkat (AID 426;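 active = dose-dependent loss of cell ATP signal giving a full or clear fitted curve, ranked by lower potency value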; note: potency is the fitted concentration of half-maximal effect); conditions: qHTS
Procedure, shortened: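 Cells of the human T-cell leukemia line Jurkat (E6-1) are seeded at 5000 per well, treated with compound across a concentration range for 40 hours at 37 °C, then lysed with CellTiter-Glo; luminescence reports ATP.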

[3] = Cell Viability - Hek293 (AID 427;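 active = compounds whose dose-response curve shows a full or clear partial loss of cell viability, called from curve shape rather than a numeric limit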;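 note: potency is the fitted concentration of half-maximal effect; cells exposed to compound for 40 hours at 37 °C before reading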); conditions: qHTS
Procedure, shortened: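 HEK293 cells in complete medium were exposed to compound for 40 hr at 37 °C, then cellular ATP was read by CellTiter-Glo luminescence. Data were normalized to DMSO (basal) and 100 uM tamoxifen (100% inhibition), and AC50 came from Hill fits.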

[4] = Cell Viability - HepG2 (AID 433; calls by dose curve;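 note: potency is the fitted concentration of half-maximal effect; potency for ATP loss meaning cytotoxicity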); conditions: qHTS
Procedure, shortened: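 Read-out is luciferase-based quantitation of cellular ATP as a measure of viable HepG2 cells after 40 h treatment at 37 °C. Signal decrease is scaled between DMSO-only and 100 uM tamoxifen controls, with AC50 fitted by the Hill equation.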

[5] = Cell Viability - MRC5 (AID 434; calls by dose curve;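 note: potency is the fitted concentration of half-maximal effect; potency reflects cytotoxicity seen as loss of intracellular ATP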); conditions: MRC5 lung fibroblast viability, qHTS
Procedure, shortened: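 ATP luminescence read-out (CellTiter-Glo, 20 min RT) after 40 hr, 37 °C compound exposure of 1500 MRC5 cells/well. Data normalized to DMSO (basal) and 100 uM tamoxifen (100% inhibition); AC50 from standard Hill equation.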

[6] = Cell Viability - SK-N-SH (AID 435; calls by dose curve;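 note: potency is the fitted concentration of half-maximal effect; compound exposure lasted 40 h at 37 °C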); conditions: SK-N-SH neuroblastoma cell viability qHTS
Procedure, shortened: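 Luminescent ATP signal served as the viability read-out after 40 hours of compound treatment of human neuroblastoma SK-N-SH cells. Concentration-response data, scaled between DMSO and 100 uM tamoxifen, gave AC50 values by standard Hill modeling.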

[7] = target: Mitogen-activated protein kinase 10 (Mus musculus) (UniProt Q61831); assay: JNK3 AlphaScreen Assay (AID 530; active = well fitted curve in either direction with a large enough effect, not every such curve was filed as active;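 note: kinase came from lysate of stimulated human HepG2 cells; signal reports phosphorylation of biotinylated GST-cJun 1-79 at Ser73 with 10 µM ATP; % is set by controls: 0 for no effect and ±100 for the full control effect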)
Procedure, shortened: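 Activity was read by AlphaScreen after JNK3-containing HepG2 lysate (cytokine pre-activated) phosphorylated biotinylated GST-cJun with 10 uM ATP at room temperature. Phospho-Ser73 cJun antibody with Protein-A acceptor beads provided detection.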

[8] = Cell Viability - N2a (AID 540); conditions: N2a mouse neuroblastoma cell viability; activity change, negative = cytotoxicity: at 92.2 µM (top of the series); note: potency is the fitted concentration of half-maximal effect; nearly all actives have a fitted effect of over 45% in size
Procedure, shortened: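 Cytotoxicity was scored as loss of cellular ATP in N2a cells, a mouse neuroblastoma line. Compounds are applied in a qHTS concentration series for 40 hr at 37 °C.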

[9] = Cell Viability - NIH 3T3 (AID 541); conditions: NIH 3T3 cell viability, qHTS; activity change, negative = cytotoxicity: at 92.2 µM (top of the series); note: potency is the fitted concentration of half-maximal effect; nearly all actives have a fitted effect of over 25% in size
Procedure, shortened: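 Cells seeded at 1000/well, rested 5 hr at 37 °C, then dosed and incubated 40 hr at 37 °C. CellTiter-Glo added, 20 min room temperature, luminescence read. AC50 by Hill fit.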

[10] = Cell Viability - HUV-EC-C (AID 542); note: potency is the fitted concentration of half-maximal effect; nearly all actives have a fitted effect of over 35% in size
Procedure, shortened: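 Cells were seeded at 1000 per well and incubated 5 hr at 37 °C before compound addition. After 40 hr at 37 °C, CellTiter-Glo reagent was added for 20 min and luminescence read. AC50 values came from Hill-equation modelling.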

[11] = Cell Viability - H-4-II-E (AID 543); note: potency is the fitted concentration of half-maximal effect; nearly all actives have a fitted effect of over 35% in size
Procedure, shortened: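 Cells seeded at 1500 per well and rested 5 hr; compounds added; 40 hr incubation at 37 °C; CellTiter-Glo added, 20 min at room temperature; luminescence read. Hill-equation fits gave AC50.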

[12] = Cell Viability - SH-SY5Y (AID 544); conditions: SH-SY5Y neuroblastoma cell viability; viability change, negative = cytotoxic: at 92.2 µM (top of the series); note: potency is the fitted concentration of half-maximal effect; nearly all actives have a fitted effect of over 55% in size
Procedure, shortened: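 Cells were plated at 1500 per well and allowed 5 hr at 37 °C. Compounds were added across a concentration range and incubated 40 hr at 37 °C. CellTiter-Glo was added for 20 min at room temperature before luminescence reading.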

[13] = Cell Viability - Renal Proximal Tubule (AID 545); conditions: renal proximal tubule cells viability, primary cells of rat origin; activity change, negative = cytotoxicity: at 91.7 µM (top of the series); note: potency is the fitted concentration of half-maximal effect; nearly all actives have a fitted effect of over 40% in size
Procedure, shortened: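 Luminescent ATP signal (CellTiter-Glo) served as the viability read-out after 40 hr compound exposure of freshly isolated rat proximal tubule cells at 37 °C. Concentration-dependent ATP loss was fitted with the Hill equation to give AC50.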

[14] = Cell Viability - Mesenchymal (AID 546); conditions: mesenchymal cells viability, qHTS; activity change, negative = cytotoxicity: at 91.7 µM (top of the series);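 note: cells exposed to compound for 40 hours before reading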
Procedure, shortened: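 Human renal mesenchymal cells (glomerulus-derived), 1000 cells/well, 5 hr 37 °C pre-incubation; compound 40 hr, 37 °C; CellTiter-Glo, 20 min RT; luminescence; AC50 via Hill equation.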

[15] = Cellular Toxicity (caspase-3) HepG2 (AID 654);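 note: cells exposed to compound for 16 hours before reading; 0% = DMSO alone and 100% = caspase signal from 100 µM tamoxifen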
Procedure, shortened: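 Caspase 3/7 activation in HepG2 is measured as rising luminescence after a 16 hr treatment at 37 °C. Values are scaled between DMSO basal and 100 uM tamoxifen, and AC50 is fitted with the Hill equation.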

[16] = Cellular Toxicity (caspase-3) Jurkat (AID 655); conditions: Jurkat caspase-3 activation, luminescence; caspase-3 activation: at 92.2 µM (top of the series), DMSO = 0%, tamoxifen = 100%;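 note: cells exposed to compound for 16 h at 37 °C before reading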
Procedure, shortened: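 5000 Jurkat cells/well; compound 16 hr, 37 °C; Caspase-Glo 3/7 added, 20 min RT; luminescence read. Norm: DMSO = 0%, tamoxifen 100 uM = 100%. AC50, Hill model.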

[17] = Cellular Toxicity (caspase-3) HUV-EC-C (AID 656)
Procedure, shortened: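 qHTS; HUV-EC-C, 1000 cells/well; 5 hr settle, 16 hr cmpd, 37°C; Caspase-Glo 3/7, 20 min RT; luminescence. Norm: DMSO = 0%, tamoxifen 100 uM = 100%. Hill-fit AC50.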

[18] = Cellular Toxicity (caspase-3) SK-N-SH (AID 661); conditions: SK-N-SH caspase-3 activation, qHTS; caspase-3 activation: at 91.7 µM (top of the series), DMSO as zero, staurosporine as full;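 note: 0% = DMSO basal and 100% = 10 µM staurosporine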
Procedure, shortened: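 Cells were seeded and incubated 5 hr at 37 °C, dosed with compound over a concentration range for 16 hr, then given Caspase-Glo 3/7 reagent for 1 hr at room temperature before luminescence reading.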

[19] = Cellular Toxicity (caspase-3) Hek293 (AID 664); conditions: HEK293 caspase-3 activation, DMSO = 0%, 100 µM tamoxifen = 100%; at 92.2 µM (top of the series);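 note: cells exposed to compound for 16 h at 37 °C before readout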
Procedure, shortened: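 qHTS, HEK293 (human embryonic kidney), 16 h cpd exposure in complete medium. Caspase-3/7 activation = luminescence increase; normalized to DMSO/100 uM tamoxifen; Hill-fit AC50.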

[20] = Cellular Toxicity (caspase-3) N2a (AID 665); conditions: Potency: caspase-3 activation;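 note: potency is the fitted concentration of half-maximal effect; compound exposure lasted 16 h at 37 °C before readout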
Procedure, shortened: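 Caspase-3/7 activation, measured as increased luminescence from aminoluciferin release, is quantified in mouse N2a cells exposed to compounds for 16 h. Values are normalized to DMSO and 10 uM staurosporine, with AC50 derived by Hill modelling.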

[21] = Cellular Toxicity (caspase-3) NIH 3T3 (AID 666);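 note: caspase signal read after 16 h compound exposure; 0% = DMSO basal and 100% = 100 µM tamoxifen stimulation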
Procedure, shortened: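 Cells were plated at 1000 per well and incubated 5 hr at 37°C, then compound was added for 16 hr. Caspase-Glo 3/7 reagent followed for 20 min at room temperature before luminescence was read.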

[22] = Cellular Toxicity (caspase-3) Renal Proximal Tubule (AID 667);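 note: cells exposed to compound for 16 hours at 37 °C before detection; 0% = DMSO basal and 100% = 10 µM staurosporine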
Procedure, shortened: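 AC50 derived by standard Hill fit of concentration-response data, normalized between DMSO basal and 10 uM staurosporine as 100% stimulation. Cells: primary rat kidney proximal tubule, 16 h treatment at 37 °C.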

[23] = target: Glucocorticoid receptor (Homo sapiens) (UniProt P04150); assay: qHTS assay for small molecule agonists of glucocorticoid receptor signaling (AID 588532; active = well fitted curve in the direction sought with a large enough effect in the signal ratio, with a control signal flat; the % refers to the signal ratio;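 note: 100% = dexamethasone at 0.1 µM and 0% = DMSO only wells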); conditions: HeLa MMTV-bla, beta-lactamase ratio, agonist, 18 h; stronger effect = higher value; percent of dexamethasone control, DMSO zero
Procedure, shortened: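 MMTV-bla HeLa beta-lactamase reporter cells in 1% charcoal/dextran FBS medium, compounds up to 92 uM for 18 h at 37 C, CCF4 readout; normalized to 0.1 uM dexamethasone (100%), EC50 and efficacy from Hill fits.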

[24] = target: Thyroid hormone receptor beta (Homo sapiens) (UniProt P10828); assay: qHTS assay for small molecule agonists of thyroid hormone receptor beta signaling (AID 588545; calls by dose curve;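 note: 0% = DMSO only and 100% = 10 nM T3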)
Procedure, shortened: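 Compounds were tested as agonists in TR-UAS-bla-GripTite HEK 293 cells. After 18 hrs at 37 C, CCF4 substrate was added and fluorescence read after 2 hrs at room temperature.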

[25] = target: Voltage-gated inwardly rectifying potassium channel KCNH2 (Homo sapiens) (UniProt Q12809); assay: qHTS Assay for Small Molecule Inhibitors of the Human hERG Channel Activity (AID 588834);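 note: top concentration of the series differs between compounds; % is set by controls: 0 for no effect and ±100 for the full control effect; lower thallium flux fluorescence means stronger hERG block; nearly all actives have a fitted effect of over 50% in size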
Procedure, shortened: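 Step 1: BacMam hERG transduction of U2OS, 4 hrs RT. Step 2: overnight 37 °C, plate 2000 cells/well, 4 hr. Step 3: FluxOR load, compound 10 min, stimulate, read fluorescence.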

[26] = target: Tumor necrosis factor (Homo sapiens) (UniProt P01375); assay: qHTS assay to identify small molecules that stimulate Tumor Necrosis Factor-alpha (TNF-alpha) secretion (AID 651757; active = well fitted curve in the direction sought with a large enough effect in the signal ratio; the % refers to the signal ratio; note: 0% is about no effect)
Procedure, shortened: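 Human monocytic THP-1 cells are plated, treated with compound and held at 37 C for 17 hrs. Labeled anti-TNF-alpha antibody mixture is then added; after 3 hr at room temperature, TR-FRET signal reports secreted TNF-alpha.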

[27] = qHTS assay for environmental chemicals that activate the Aryl hydrocarbon Receptor (AhR) signaling pathway (AID 651777); conditions: 1A2-DRE human hepatoma cells, luciferase, 24 h; activation: stronger effect = higher value; note: % of control where 0% means no effect; nearly all actives have a fitted effect of over 15% in size
Procedure, shortened: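 1A2-DRE human hepatoma reporter line; 1,200 cells/well; cmpd or DMSO 24 h, 37 C/5% CO2; One-Glo 30 min RT; luciferase lum.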

[28] = target: Peroxisome proliferator-activated receptor alpha (Homo sapiens) (UniProt Q07869); assay: qHTS assay for small molecule agonists of the peroxisome proliferator-activated receptor alpha (PPARalpha) signaling pathway (AID 651778); conditions: PathHunter PPARalpha complementation, chemiluminescence, 6 h; max response: stronger effect = higher value; note: % of control where 0% means no effect
Procedure, shortened: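 Enzyme-fragment complementation assay in which ligand-bound PPARalpha translocates and forms an active enzyme that generates chemiluminescence. Cells were plated overnight, exposed to compound for 6 hr at 37 C, and then given detection reagent for 60 min at room temperature.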

[29] = qHTS assay for cell viability of HEK293 cells (AID 743288); conditions: ATP luminescence (CellTiter-Glo), 18 h; max response: stronger effect = lower value; note: potency is the fitted concentration of half-maximal effect; nearly all actives have a fitted effect of over 50% in size
Procedure, shortened: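 Viable-cell counts were inferred from luciferase-based ATP content in HEK293 cells seeded at 2,000/well, pre-incubated ≥5 h, then dosed with DMSO-solubilised compounds for 18 h at 37 C.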

[30] = target: Nuclear receptor subfamily 1 group I member 2 (Rattus norvegicus) (UniProt Q9R1A7); assay: qHTS assay for small molecule activators of the rat pregnane X receptor (rPXR) signaling pathway (AID 651751; call rule not given here; note: 0% is about no effect); conditions: rPXR reporter cells, luciferase (One-Glo), 24 h
Sequence of Nuclear receptor subfamily 1 group I member 2 (Rattus norvegicus) (Q9R1A7 whole entry, looked up): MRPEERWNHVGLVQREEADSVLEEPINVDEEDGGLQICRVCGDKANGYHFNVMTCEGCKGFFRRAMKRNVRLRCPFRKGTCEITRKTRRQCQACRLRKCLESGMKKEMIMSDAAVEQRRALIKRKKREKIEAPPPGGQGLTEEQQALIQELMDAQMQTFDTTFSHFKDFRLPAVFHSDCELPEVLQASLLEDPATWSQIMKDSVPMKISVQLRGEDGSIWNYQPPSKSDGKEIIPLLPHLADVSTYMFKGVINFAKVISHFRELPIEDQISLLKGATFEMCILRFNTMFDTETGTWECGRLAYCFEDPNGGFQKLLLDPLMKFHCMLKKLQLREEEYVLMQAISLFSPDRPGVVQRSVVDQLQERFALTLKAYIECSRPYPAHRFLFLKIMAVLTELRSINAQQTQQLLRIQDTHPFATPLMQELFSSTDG

Sequence of Peroxisome proliferator-activated receptor alpha (Homo sapiens) (Q07869 whole entry, looked up, the tested form may be a part): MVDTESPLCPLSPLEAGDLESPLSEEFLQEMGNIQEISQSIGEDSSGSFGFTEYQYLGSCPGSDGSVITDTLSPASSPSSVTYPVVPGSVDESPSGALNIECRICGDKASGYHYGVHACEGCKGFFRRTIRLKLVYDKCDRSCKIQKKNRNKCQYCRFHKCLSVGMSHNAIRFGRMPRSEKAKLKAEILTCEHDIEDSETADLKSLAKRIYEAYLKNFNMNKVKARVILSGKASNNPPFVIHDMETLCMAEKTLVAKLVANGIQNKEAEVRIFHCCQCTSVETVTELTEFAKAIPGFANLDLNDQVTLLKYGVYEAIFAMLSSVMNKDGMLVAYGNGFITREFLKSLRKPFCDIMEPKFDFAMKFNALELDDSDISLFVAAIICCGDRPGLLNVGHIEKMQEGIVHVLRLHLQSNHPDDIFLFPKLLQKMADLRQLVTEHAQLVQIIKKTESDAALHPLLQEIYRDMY
Sequence of Glucocorticoid receptor (Homo sapiens) (P04150 whole entry, looked up): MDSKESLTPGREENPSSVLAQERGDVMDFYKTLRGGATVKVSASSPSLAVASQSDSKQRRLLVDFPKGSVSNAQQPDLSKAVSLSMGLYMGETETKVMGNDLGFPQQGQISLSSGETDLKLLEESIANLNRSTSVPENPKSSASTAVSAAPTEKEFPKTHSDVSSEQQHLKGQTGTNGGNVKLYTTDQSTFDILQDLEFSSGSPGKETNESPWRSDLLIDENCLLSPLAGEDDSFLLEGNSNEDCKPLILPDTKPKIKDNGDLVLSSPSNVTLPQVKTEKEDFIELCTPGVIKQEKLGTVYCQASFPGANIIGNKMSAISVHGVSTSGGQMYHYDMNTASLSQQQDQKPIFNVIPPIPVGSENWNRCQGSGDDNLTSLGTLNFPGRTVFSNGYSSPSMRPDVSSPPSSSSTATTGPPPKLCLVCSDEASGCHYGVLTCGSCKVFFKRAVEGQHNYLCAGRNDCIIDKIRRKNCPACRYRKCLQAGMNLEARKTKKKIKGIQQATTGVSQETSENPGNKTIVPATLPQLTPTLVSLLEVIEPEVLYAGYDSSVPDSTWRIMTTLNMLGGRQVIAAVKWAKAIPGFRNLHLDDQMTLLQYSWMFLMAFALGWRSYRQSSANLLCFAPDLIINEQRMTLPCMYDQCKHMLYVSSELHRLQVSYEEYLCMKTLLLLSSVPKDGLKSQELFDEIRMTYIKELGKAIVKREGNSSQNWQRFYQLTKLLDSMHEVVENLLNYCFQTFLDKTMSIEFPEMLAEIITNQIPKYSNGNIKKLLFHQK
Sequence of Thyroid hormone receptor beta (Homo sapiens) (P10828 whole entry, looked up): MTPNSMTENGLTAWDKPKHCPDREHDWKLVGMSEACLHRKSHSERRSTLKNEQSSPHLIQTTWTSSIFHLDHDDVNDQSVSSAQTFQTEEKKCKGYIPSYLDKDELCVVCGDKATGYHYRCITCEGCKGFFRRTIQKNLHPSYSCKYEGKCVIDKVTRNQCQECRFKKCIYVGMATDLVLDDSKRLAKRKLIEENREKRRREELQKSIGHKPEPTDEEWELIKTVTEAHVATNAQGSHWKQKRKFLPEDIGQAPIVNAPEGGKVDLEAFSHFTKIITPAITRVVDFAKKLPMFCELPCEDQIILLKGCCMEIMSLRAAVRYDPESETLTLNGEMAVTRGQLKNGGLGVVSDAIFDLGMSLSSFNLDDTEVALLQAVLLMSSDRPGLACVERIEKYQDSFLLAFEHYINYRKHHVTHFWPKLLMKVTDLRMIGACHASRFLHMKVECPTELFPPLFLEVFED
Sequence of Tumor necrosis factor (Homo sapiens) (P01375 whole entry, looked up): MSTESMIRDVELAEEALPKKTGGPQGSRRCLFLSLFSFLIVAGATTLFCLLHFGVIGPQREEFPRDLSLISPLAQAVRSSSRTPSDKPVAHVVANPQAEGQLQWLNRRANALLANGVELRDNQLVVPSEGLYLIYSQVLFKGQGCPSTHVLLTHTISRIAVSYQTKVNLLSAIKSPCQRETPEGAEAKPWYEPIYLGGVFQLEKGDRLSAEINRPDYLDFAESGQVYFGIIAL
Sequence of Voltage-gated inwardly rectifying potassium channel KCNH2 (Homo sapiens) (Q12809 whole entry, looked up): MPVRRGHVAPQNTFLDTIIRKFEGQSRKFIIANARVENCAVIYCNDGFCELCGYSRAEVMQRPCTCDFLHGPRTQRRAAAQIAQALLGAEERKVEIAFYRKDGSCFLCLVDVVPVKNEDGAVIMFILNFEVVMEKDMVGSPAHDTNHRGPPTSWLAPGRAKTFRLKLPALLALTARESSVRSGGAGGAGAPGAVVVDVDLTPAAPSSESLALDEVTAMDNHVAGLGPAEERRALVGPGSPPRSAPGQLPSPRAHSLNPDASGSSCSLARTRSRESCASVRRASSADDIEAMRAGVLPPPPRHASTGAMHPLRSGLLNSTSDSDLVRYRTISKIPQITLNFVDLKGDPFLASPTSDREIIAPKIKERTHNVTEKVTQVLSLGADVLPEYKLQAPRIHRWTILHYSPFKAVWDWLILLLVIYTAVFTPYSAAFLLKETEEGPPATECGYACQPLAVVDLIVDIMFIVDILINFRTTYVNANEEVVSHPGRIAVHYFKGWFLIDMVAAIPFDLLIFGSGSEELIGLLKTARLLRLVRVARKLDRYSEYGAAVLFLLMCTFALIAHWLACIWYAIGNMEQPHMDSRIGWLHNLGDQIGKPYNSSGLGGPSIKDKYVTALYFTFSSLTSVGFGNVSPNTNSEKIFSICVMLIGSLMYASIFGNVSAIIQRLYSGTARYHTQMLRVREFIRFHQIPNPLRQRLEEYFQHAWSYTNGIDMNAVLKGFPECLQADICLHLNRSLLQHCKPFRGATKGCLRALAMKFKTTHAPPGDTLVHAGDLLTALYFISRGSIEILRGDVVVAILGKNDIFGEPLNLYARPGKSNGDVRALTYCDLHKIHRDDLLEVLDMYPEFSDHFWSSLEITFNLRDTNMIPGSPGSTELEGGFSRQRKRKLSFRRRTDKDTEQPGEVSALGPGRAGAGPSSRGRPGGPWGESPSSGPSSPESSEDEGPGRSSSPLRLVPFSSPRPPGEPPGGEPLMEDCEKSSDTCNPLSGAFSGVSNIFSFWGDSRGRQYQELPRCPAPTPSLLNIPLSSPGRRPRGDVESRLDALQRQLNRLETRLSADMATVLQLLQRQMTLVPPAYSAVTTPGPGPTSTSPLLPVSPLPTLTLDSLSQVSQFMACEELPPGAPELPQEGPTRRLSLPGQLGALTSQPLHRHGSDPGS

C=CC(=O)OCC(CO)(COC(=O)C=C)COC(=O)C=C
inactive: Potency [1] > 92 µM | Potency [4] > 92 µM | Potency [7] | Potency [15] | Potency [17] | caspase-3 activation [19] -6.03% | Potency [21] | outcome [22] | activation [23] -3.48% and -11.6% | outcome [24] | Potency [25] | outcome [26] | activation [27] 2.52% and -1.81% | max response [28] 1.55% and 0.0188% | max response [30] -14.2%
active: Potency [2] 1.6 µM | Potency [3] 8.68 µM | Potency [5] 17.8 µM | Potency [6] 2.02 µM | Potency [8] 15.8 µM | Potency [9] 2 µM | Potency [10] 50.1 µM | Potency [11] 2.51 µM | Potency [12] 1.58 µM | Potency [13] 3.16 µM | activity change, negative = cytotoxicity [14] -91.9% | caspase-3 activation [16] -6.15% | caspase-3 activation [18] -3.53% | Potency [20] 6.31 µM | Potency [29] 5.01 µM and 22.4 µM
